Assay [1] in a line: Confirmatory qHTS for small molecule stabilizers of the endoplasmic reticulum resident proteome: Secreted ER Calcium Modulated Protein (SERCaMP) assay (AID 1508628). Further: nearly all actives have a fitted effect of over 40% in size. Further: potency means the concentration at half of the fitted maximal effect. The method, boiled down: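 SH-SY5Y cells stably expressing GLuc-SERCaMP, treated 16 h with compound (primary 1.53, 7.67, 38.3 uM; confirmation 11 concentrations, up to 76.6 uM), then 100 nM thapsigargin for 4 h. Secreted Gaussia luciferase in medium read by coelenterazine luminescence.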
On the technique in general: qHTS replaces the single test concentration by a dilution series.

A short description of assay [2]: Cell Viability qHTS for small molecule stabilizers of the endoplasmic reticulum resident proteome (AID 1508629).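 Further: compound exposure about 46 h in total before the viability read.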 Further: potency means the concentration at half of the fitted maximal effect.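 On max response: human SH-SY5Y neuroblastoma cells carrying the GLuc-SERCaMP reporter; on the % scale 0 is the no-effect control and ±100 the full control effect.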 To be noted: cell viability counter-screen, 100 nM thapsigargin for final 4 h.
Assay [3] is described as follows: Primary qHTS for small molecule stabilizers of the endoplasmic reticulum resident proteome: Secreted ER Calcium Modulated Protein (SERCaMP) assay (AID 1508630). Further: on the % scale 0 is the no-effect control and ±100 the full control effect. The method, boiled down: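 GLuc-SERCaMP-expressing SH-SY5Y cells, pretreated 16 h with compound, are challenged with thapsigargin to empty ER calcium stores; after 4 h, coelenterazine is added directly to the medium and luminescence is imaged.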

Assay [4] is described as follows: A High-Content qHTS Against Drug Library for the Identification of Small Molecules that Inhibit DYT1 Early Onset Primary Dystonia-Associated Cell Pathology (AID 1645839; calls by dose curve). The gist of the method:
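Readout: %pathology, the punctate EGFP-TorsinA distribution from imaging, as the primary channel and cell count as the toxicity counterscreen. HEK293 Flp-In cells expressing delE TorsinA were induced with tetracycline and treated with compound for 48 h.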

Assay [5] addresses Cytochrome P450 2D6 (Homo sapiens) (UniProt P10635). Kind of assay: Cytochrome P450 family 2 subfamily D member 6 (CYP2D6) small molecule antagonists: luciferase biochemical (cell-free) qHTS assay (AID 1645840; active means well fitted curve in the direction sought with a large enough effect in the repeat runs; an effect the other way counts as inactive or inconclusive; further: nearly all actives have a fitted effect of over 55% in size; further: potency means the concentration at half of the fitted maximal effect; on activity change, negative = inhibition: on the % scale 0 is the no-effect control and ±100 the full control effect). The gist of the method: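 P450-Glo luminescent screen: recombinant CYP2D6 enzyme–proluciferin substrate mix preincubated with compound 10 min at room temperature, then NADPH regeneration added for 1 h at room temperature. Detection reagent added for 20 min; luciferin light read as relative luminescence units.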

Assay [6] concerns the target Cytochrome P450 2C9 (Homo sapiens) (UniProt P11712). Kind of assay: Cytochrome P450 family 2 subfamily C member 9 (CYP2C9) small molecule antagonists: luciferase biochemical (cell-free) qHTS assay (AID 1645842; active means well fitted curve in the direction sought with a large enough effect in the repeat runs; an effect the other way counts as inactive or inconclusive; further: nearly all actives have a fitted effect of over 55% in size; further: potency means the concentration at half of the fitted maximal effect; on activity change, negative = inhibition: on the % scale 0 is the no-effect control and ±100 the full control effect). The gist of the method:
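Luminescence, after 20 min with luciferin detection reagent, reflected CYP2C9 turnover during a 1 h NADPH-driven reaction at 37C. Enzyme-substrate mix contained 0.4% bovine serum albumin and was preincubated with compound 10 min at room temperature.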

A further assay concerns the target Papain (Carica papaya) (UniProt P00784). Kind of assay: Primary qHTS assay for inhibitors of the protease papain (AID 1645873).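 Further: papain turnover of Z-FR-AMC read as the AMC fluorescence gain over 10 min.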 Further: potency means the concentration at half of the fitted maximal effect.
Assay [7] in a line: Primary qHTS for inhibitors of nuclear receptor binding SET domain protein 2 (NSD2) in an isogenic RCH-ACV NSD2 p.E1099K mutant (9B) (AID 1645876). Further: nearly all actives have a fitted effect of over 70% in size. Further: potency means the concentration at half of the fitted maximal effect.
The nature of assay [8]: Primary qHTS for inhibitors of nuclear receptor binding SET domain protein 2 (NSD2) in an RCH-ACV wild type WT cells (2C) (AID 1645877). Further: nearly all actives have a fitted effect of over 70% in size. Further: potency means the concentration at half of the fitted maximal effect.
Assay [9] addresses Rap guanine nucleotide exchange factor 3 (Homo sapiens) (UniProt O95398). Kind of assay: Confirmatory qHTS for antagonist of cAMP-regulated guanine nucleotide exchange factor 3 (EPAC1) (AID 1645880).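 Further: plate controls were DMSO only for no effect and full effect of the ATA control for full effect; nearly all actives have a fitted effect of over 55% in size.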 The gist of the method: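 Nucleotide exchange uses 100 nM EPAC1, 250 nM RAP1B-BODIPY-GDP and 50 uM GDP, with compounds in a concentration-titration series. After 5 min at room temperature, fluorescence (480 nm ex/540 nm em) is read every 5 min for 30 min. Data are normalized to control ATA and DMSO.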

The target is the same in assay [10]. Kind of assay: Confirmatory qHTS for agonist of cAMP-regulated guanine nucleotide exchange factor 3 (EPAC1) (AID 1645881). Further: nearly all actives have a fitted effect of over 75% in size. Further: potency means the concentration at half of the fitted maximal effect.
The target of assay [11] is Rap guanine nucleotide exchange factor 4 (Homo sapiens) (UniProt Q8WZA2). The assay is described as follows: Confirmatory qHTS for agonist of cAMP-regulated guanine nucleotide exchange factor 4 (EPAC2) (AID 1645884).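 Further: nucleotide exchange releases bodipy-GDP from Rap1 and this lowers its fluorescence; nearly all actives have a fitted effect of over 65% in size.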 Further: potency means the concentration at half of the fitted maximal effect.
For assay [12] the target is unchanged. The assay is described as follows: Confirmatory qHTS for antagonist of cAMP-regulated guanine nucleotide exchange factor 4 (EPAC2) (AID 1645885). Further: nearly all actives have a fitted effect of over 25% in size. Further: potency means the concentration at half of the fitted maximal effect.
The target of assay [13] is Rap guanine nucleotide exchange factor 3 (Homo sapiens) (UniProt O95398). The assay is described as follows: Counterscreen qHTS for antagonist of cAMP-regulated guanine nucleotide exchange factor 3 (EPAC1) (AID 1645888). Further: % of control where 0% means no effect. The method, boiled down: (§1)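 Measured: fluorescence of BODIPY-GDP bound to Rap1B, which falls as exchange proceeds. Conditions include 50 uM competing GDP, 5 and 30 min reads, and a later cAMP challenge for antagonist detection.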
Background: A counterscreen serves to expose hits that act by an unwanted route or on another target.

Assay [14] deals with Catechol O-methyltransferase (Homo sapiens) (UniProt P21964). Kind of assay: Confirmatory Screen for Target Class Profiling of Small Molecule Inhibitors of Methyltransferases (AID 1745852). The conditions noted are these: MTase-Glo luminescence, SAH detection, recombinant enzyme; measured here: COMT max response; stronger effect = lower value.
The target of assay [15] is Guanidinoacetate N-methyltransferase (Homo sapiens) (UniProt Q14353). The assay is described as above. The conditions noted are these: MTase-Glo luminescence, SAH detection, recombinant enzyme; activity change, negative = inhibition: at 57.3 µM (top of the series).
Assay [16] addresses Nicotinamide N-methyltransferase (Homo sapiens) (UniProt P40261). The description is as above. To be noted: MTase-Glo luminescence, SAH detection, recombinant enzyme; measured here: NNMT max response; stronger effect = lower value.
The target in assay [17] is Rap guanine nucleotide exchange factor 3 (Homo sapiens) (UniProt O95398). The assay is described as follows: Counterscreen qHTS for agonist of cAMP-regulated guanine nucleotide exchange factor 3 (EPAC1) (AID 1645889). Further: % of control where 0% means no effect; nearly all actives have a fitted effect of over 40% in size. The method, boiled down: as §1

Where “and” joins values, the source holds several entries; their conditions need not be identical. Equal values may be shown once. Inconclusive results are not listed. More than one record can exist for a structure, and the calls need not agree. Calls of active or inactive are those of the source. Unless noted, the call rests on the fitted dose curve; in most records, active means well fitted curve in the direction sought with a large enough effect; inconclusive means small, poorly fitted or top-dose-only effect, or another doubt; inactive means no such curve, though single readings can be large; an effect the other way counts as inactive or inconclusive.

Chain of Cytochrome P450 2D6 (Homo sapiens) (P10635 whole entry, looked up): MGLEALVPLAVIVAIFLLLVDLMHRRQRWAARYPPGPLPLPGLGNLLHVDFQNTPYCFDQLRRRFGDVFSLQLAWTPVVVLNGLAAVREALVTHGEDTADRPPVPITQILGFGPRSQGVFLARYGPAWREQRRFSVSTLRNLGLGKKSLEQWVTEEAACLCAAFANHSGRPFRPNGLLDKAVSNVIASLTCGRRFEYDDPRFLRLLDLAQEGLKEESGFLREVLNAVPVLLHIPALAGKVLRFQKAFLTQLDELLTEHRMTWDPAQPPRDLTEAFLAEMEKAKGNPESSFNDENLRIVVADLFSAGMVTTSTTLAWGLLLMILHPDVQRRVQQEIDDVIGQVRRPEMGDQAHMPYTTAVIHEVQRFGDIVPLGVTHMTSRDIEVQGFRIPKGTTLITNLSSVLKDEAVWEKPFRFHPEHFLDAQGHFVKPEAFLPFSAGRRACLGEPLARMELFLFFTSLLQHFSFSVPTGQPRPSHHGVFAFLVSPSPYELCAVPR
Chain of Rap guanine nucleotide exchange factor 3 (Homo sapiens) (O95398 whole entry, looked up): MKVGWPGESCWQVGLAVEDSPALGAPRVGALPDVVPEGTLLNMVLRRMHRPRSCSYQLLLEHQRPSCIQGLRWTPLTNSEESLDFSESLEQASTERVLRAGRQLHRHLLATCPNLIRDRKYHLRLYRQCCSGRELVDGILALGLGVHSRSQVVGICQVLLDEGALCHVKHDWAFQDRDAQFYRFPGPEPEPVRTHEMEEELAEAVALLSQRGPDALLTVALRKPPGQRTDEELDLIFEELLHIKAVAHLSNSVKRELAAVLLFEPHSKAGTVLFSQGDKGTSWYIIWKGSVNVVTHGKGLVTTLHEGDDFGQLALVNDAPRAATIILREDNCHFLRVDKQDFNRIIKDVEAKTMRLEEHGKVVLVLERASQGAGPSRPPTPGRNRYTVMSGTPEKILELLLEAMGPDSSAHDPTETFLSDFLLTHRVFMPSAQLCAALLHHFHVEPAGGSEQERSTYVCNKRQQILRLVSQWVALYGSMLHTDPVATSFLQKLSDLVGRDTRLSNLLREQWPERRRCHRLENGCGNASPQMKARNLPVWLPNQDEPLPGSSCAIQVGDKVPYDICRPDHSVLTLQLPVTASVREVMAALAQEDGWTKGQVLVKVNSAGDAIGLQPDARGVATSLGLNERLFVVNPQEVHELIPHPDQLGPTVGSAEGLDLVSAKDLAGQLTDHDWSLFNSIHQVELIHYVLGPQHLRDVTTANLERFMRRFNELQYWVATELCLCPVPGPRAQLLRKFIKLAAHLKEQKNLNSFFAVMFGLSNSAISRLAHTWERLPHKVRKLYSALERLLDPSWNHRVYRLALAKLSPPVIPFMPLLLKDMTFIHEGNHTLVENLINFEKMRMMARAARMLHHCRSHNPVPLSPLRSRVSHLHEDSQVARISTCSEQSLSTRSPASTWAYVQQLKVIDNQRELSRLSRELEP
Chain of Rap guanine nucleotide exchange factor 4 (Homo sapiens) (Q8WZA2 whole entry, looked up): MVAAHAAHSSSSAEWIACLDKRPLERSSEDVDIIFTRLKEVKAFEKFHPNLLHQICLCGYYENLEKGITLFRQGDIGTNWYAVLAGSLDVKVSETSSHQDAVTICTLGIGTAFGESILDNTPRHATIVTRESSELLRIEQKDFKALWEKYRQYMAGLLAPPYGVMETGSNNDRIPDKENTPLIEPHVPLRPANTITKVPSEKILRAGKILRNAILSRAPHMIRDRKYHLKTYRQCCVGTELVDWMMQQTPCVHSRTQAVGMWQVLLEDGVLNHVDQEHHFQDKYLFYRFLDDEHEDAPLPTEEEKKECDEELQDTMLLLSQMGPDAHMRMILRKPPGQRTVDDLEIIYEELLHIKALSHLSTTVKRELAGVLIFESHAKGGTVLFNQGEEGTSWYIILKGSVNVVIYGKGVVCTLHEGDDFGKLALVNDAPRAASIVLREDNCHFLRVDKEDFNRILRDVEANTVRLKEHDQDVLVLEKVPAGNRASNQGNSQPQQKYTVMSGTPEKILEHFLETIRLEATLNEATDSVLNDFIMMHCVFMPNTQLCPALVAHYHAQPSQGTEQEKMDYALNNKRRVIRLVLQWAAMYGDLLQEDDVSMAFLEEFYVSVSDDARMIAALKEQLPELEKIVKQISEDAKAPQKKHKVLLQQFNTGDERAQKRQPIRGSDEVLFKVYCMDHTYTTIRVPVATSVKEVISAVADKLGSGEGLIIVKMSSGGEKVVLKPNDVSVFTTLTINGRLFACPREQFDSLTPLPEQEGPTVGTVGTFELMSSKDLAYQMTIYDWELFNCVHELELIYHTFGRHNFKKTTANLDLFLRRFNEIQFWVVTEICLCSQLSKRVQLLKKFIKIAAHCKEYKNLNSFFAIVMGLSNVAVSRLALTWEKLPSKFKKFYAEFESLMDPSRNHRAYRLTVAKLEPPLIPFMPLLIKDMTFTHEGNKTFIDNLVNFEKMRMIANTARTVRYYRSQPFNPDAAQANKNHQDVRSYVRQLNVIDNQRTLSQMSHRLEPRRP
Chain of Papain (Carica papaya) (P00784 whole entry, looked up, the tested form may be a part): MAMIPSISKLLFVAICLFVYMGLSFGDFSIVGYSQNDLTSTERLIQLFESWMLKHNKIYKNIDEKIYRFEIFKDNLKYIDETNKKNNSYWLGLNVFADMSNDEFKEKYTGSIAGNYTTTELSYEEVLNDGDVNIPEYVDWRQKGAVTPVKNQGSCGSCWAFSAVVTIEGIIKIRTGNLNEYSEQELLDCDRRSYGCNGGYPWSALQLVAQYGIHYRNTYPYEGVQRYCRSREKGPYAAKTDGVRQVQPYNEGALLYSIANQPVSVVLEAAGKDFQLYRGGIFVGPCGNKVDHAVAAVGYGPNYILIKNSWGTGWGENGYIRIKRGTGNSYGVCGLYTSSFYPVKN
Chain of Cytochrome P450 2C9 (Homo sapiens) (P11712 whole entry, looked up): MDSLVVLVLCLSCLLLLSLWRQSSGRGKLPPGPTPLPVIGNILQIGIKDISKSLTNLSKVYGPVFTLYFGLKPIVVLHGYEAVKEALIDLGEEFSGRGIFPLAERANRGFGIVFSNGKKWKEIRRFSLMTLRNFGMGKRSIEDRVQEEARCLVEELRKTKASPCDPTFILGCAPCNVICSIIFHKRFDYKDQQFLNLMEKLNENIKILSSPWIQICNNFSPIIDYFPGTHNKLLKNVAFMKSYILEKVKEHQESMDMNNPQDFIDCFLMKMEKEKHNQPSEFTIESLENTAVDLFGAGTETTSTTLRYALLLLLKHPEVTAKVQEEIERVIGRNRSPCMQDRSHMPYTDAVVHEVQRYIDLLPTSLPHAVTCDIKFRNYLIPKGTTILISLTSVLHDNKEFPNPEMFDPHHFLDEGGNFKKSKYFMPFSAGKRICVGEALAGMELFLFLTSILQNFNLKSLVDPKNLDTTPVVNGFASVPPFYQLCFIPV
Chain of Catechol O-methyltransferase (Homo sapiens) (P21964 whole entry, looked up): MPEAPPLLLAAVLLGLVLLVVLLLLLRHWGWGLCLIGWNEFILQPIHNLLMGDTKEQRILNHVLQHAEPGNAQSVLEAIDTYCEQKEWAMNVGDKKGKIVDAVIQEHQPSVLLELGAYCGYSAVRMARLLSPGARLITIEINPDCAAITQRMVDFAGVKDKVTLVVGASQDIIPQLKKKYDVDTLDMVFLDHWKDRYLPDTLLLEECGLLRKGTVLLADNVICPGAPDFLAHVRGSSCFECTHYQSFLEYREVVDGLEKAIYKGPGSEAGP
Chain of Nicotinamide N-methyltransferase (Homo sapiens) (P40261 whole entry, looked up): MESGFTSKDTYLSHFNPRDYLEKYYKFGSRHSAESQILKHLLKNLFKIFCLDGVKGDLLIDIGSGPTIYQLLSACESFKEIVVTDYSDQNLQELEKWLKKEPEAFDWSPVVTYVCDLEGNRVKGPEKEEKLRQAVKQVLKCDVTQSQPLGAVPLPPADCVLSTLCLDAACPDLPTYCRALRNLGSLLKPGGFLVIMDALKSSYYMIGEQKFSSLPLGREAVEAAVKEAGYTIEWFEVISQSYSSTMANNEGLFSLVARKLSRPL

Turning to `CN1C2CCC1CC(OC(=O)C(CO)c1ccccc1)C2` (configuration not stated), in assay [1], the Potency is 39.8 µM (active). Also, in assay [2], the max response is -15.7% (inactive) and 13.4% (inactive). Further, in assay [3], the Potency result was “inactive”.
In the case of `Cn1c(=O)c2c(ncn2C)n(C)c1=O`, the Potency result (in assay [1]; in assay [3]; in assay [4]; in [5]; in assay [6]; in the assay with Papain (Carica papaya)) was “inactive” throughout. The Potency result in [7] and in assay [8] was “inactive” throughout. In addition, the max response in assay [2] was 8.95% (inactive) [middle of 5 runs].
Take `O=c1[nH]cc(F)c(=O)[nH]1`: the Potency entry (in assay [3]; in assay [4]; in [5]; in assay [6]; with Papain (Carica papaya)) was “inactive” throughout. Further, the Potency is 13.2 µM (active) in assay [7]; 23.7 µM (active) and 14.8 µM (active) in [8].
Take `OCCN(CCO)c1nc(N2CCCCC2)c2nc(N(CCO)CCO)nc(N3CCCCC3)c2n1`: the Potency in assay [1] was 31.6 µM (active); in assay [5], 4.9 µM (active); in assay [7], 6.68 µM (active) and inactive; in assay [8], 6.68 µM (active) and inactive; in [10], 79.3 µM (active) and 70.6 µM (active) and 63 µM (active); in assay [11], 79.3 µM (active) and 70.6 µM (active) and 112 µM (active). Also, the Potency result (in assay [3]; in the assay with Papain (Carica papaya); in assay [12]) was “inactive” each time. The outcome in assay [9] and in assay [13] was “inactive” each time.
Turning to `CC12CC3CC(C)(C1)CC(N)(C3)C2`, the Potency in [1] was 11.2 µM (active) and 39.8 µM (active). In addition, the max response in assay [2] is 23.1% (inactive). The Potency result (in assay [3]; in assay [5]; with Papain (Carica papaya); in [7]) was “inactive” throughout.
With `Cc1ccc(C(=O)Nc2ccc(S(=O)(=O)O)c3cc(S(=O)(=O)O)cc(S(=O)(=O)O)c23)cc1NC(=O)c1cccc(NC(=O)Nc2cccc(C(=O)Nc3cc(C(=O)Nc4ccc(S(=O)(=O)O)c5cc(S(=O)(=O)O)cc(S(=O)(=O)O)c45)ccc3C)c2)c1`, the Potency in [1] is 15.8 µM (active); in the assay with Papain (Carica papaya), 7.08 µM (active). Also, the Potency result in assay [3], in assay [4], in assay [5], in [6], in assay [7] and in assay [8] was “inactive” in each case. Besides, the activity was 5.77% in assay [14] and -4.38% in assay [16]. Moreover, the activity change, negative = inhibition in assay [15] was 2.65%.
In the case of `Fc1ccc([C@@H]2CCNC[C@H]2COc2ccc3c(c2)OCO3)cc1`, the Potency result in [3] was “inactive”.
As for `CCC1(c2ccccc2)C(=O)NCNC1=O`, the Potency result (in [3]; in [4]; in assay [5]; in assay [6]; in the assay with Papain (Carica papaya); in assay [7]) was “inactive” throughout. Moreover, the Potency result in [8] is “inactive”.
Take `O=c1c(O)c(-c2ccc(O)c(O)c2)oc2cc(O)cc(O)c12`: the max response in assay [2] was -19.3% (inactive) and 6.63% (inactive) and -20.3% (inactive). Further, the Potency result (in assay [3]; with Papain (Carica papaya); in [10]; in assay [11]; in [17]) was “inactive” in each case. For the same molecule, the Potency in [7] was 11.9 µM (active) and inactive and 9.2 µM (active); in assay [8] it was “inactive and 14.6 µM (active)”; in [12], 75.7 µM (active). For the same molecule, the outcome in assay [13] was “inactive”.
Take `CC(C)NCC(O)c1ccc(O)c(O)c1` (configuration not stated): the Potency entry (in [1]; in assay [3]; in assay [6]; in the assay with Papain (Carica papaya); in [7]) was “inactive” each time.
As for `COc1ccc(CCN(C)CCCC(C#N)(c2ccc(OC)c(OC)c2)C(C)C)cc1OC` (configuration not stated), the Potency in [1] is 20 µM (active). Besides, the max response in assay [2] was -5.84% (inactive). Further, the Potency result in assay [3] and in assay [5] was “inactive” throughout.
As to `CCCCc1oc2ccccc2c1C(=O)c1cc(I)c(OCCN(CC)CC)c(I)c1`, the Potency result (in assay [1]; in [3]; with Papain (Carica papaya)) was “inactive” in each case. For the same molecule, the max response in [2] is 10.4% (inactive).
Regarding `C[C@@H]1CC(=O)NN=C1c1ccc(NN=C(C#N)C#N)cc1`, the Potency in [1] is 15.8 µM (active); in assay [6] it was 977 nM (active) and 692 nM (active); in assay [7], 9.44 µM (active) and 18.6 µM (active); in assay [8], 11.9 µM (active) and 23.7 µM (active). Moreover, the max response in assay [2] was -18.7% (inactive). The Potency entry in [3], in assay [4] and in assay [5] was “inactive” in each case.
In the case of `Cc1cc(C(C)(C)C)cc(C)c1CC1=NCCN1`, the Potency result (in assay [3]; in assay [4]; in assay [6]; with Papain (Carica papaya)) was “inactive” each time. For the same molecule, the Potency is 4.36 µM (active) in assay [5]; “inactive and 20.9 µM (active)” in assay [7]; “inactive and 18.6 µM (active)” in assay [8].
On to `CN1CCC(=C2c3ccccc3C=Cc3ccccc32)CC1`, for which the Potency in assay [1] was 20 µM (active) and 15.8 µM (active); in assay [5], 2.19 µM (active); in assay [7], 23.5 µM (active); in assay [8] it was 18.6 µM (active). In addition, the Potency result (in assay [6]; in the assay with Papain (Carica papaya)) was “inactive” in each case.
In the case of `CS(=O)(=O)CCNCc1ccc(-c2ccc3ncnc(Nc4ccc(OCc5cccc(F)c5)c(Cl)c4)c3c2)o1`, the Potency entry in assay [1] and in [3] was “inactive” each time. Also, the Potency is 18.8 µM (active) and 9.16 µM (active) and 16.6 µM (active) in [7]; 11.9 µM (active) and 7.28 µM (active) and 16.6 µM (active) in assay [8].
Consider `COc1cc2c(c(OC)c1OC)-c1ccc(OC)c(=O)cc1[C@@H](NC(C)=O)CC2`, for which the Potency result (in assay [3]; in [4]; in [5]; in assay [6]; in the assay with Papain (Carica papaya)) was “inactive” each time. Further, the Potency in [7] is 33.5 nM (active) and 33.2 nM (active); in [8] it was 15 nM (active) and 26.3 nM (active).
Turning to `COc1ccccc1OCCNCC(O)COc1cccc2[nH]c3ccccc3c12` (configuration not stated), the Potency entry (in [1]; in [3]; with Papain (Carica papaya)) was “inactive” in each case. In addition, the values for the Potency in assay [2] and in assay [5] were 25.1 µM (active) and 1.95 µM (active), respectively.
Regarding `CN1CCC(=C2c3ccccc3CC(=O)c3sccc32)CC1`, the Potency was 20 µM (active) and 25.1 µM (active) in [1]; 1.38 µM (active) in assay [5]. In assay [2], the max response is 19.1% (inactive). Moreover, the Potency entry (in assay [3]; in assay [4]; in assay [6]; in the assay with Papain (Carica papaya); in assay [7]) was “inactive” each time.
With `Clc1ccc2c(c1)C(N1CCNCC1)=Nc1ccccc1O2`, the Potency entry (in [1]; in [3]; in assay [4]; in assay [6]; in the assay with Papain (Carica papaya); in [7]) was “inactive” in each case. The Potency result in assay [8] was “inactive”. In addition, the max response in assay [2] is -4.18% (inactive). The Potency in assay [5] is 4.36 µM (active).

(Values after PubChem BioAssay (NCATS).)
